Reference: ChEMBL document CHEMBL3988442, “University of Dundee, Small-Polar-MMV Screening Library” (2021)
Among all 48,000 compounds or so, about 13,000 (27%) showed an effect of 50% or more. The list shows a part of the results.

Test system: Wolbachia pipientis
Experiment: Anti-Wolbachia Cell-Based Screen
Type: functional
Design: scale not given: in the data most compounds retested in dose-response had high values
Details: 5 µM

Q: With `Cc1ccc(C)c(CS(=O)(=O)CC(=O)NC(C)c2ccc(F)cc2F)c1` (stereo not given) as the compound, how does the “Percent Effect” value read?
A: Its value is 34.69%.

Q: Which “Percent Effect” value does the source give for `Cc1ccsc1CN(Cc1cccnc1)C1CC(C)(C)NC(C)(C)C1.O=C(O)CC(O)(CC(=O)O)C(=O)O` here?
A: The value was 106.7%.

Q: With `Cc1ccc(N2CCCC(N(C)Cc3cc(C)no3)C2)nn1` (stereo not given) as the compound, how does the “Percent Effect” value read?
A: The value was 1.683%.

Q: `Cc1ccc(CN2Cc3ccccc3O[C@]3(CC[C@H](CO)CC3)C2)o1.Cl` was tested. Which “Percent Effect” value did it give?
A: Its value is 111.4%.

Q: For `O=C(O)C(F)(F)F.O=C(O)C(F)(F)F.c1csc(CN2Cc3[nH]nc(COCC4CC4)c3C2)c1`, which “Percent Effect” value is on record?
A: Its value is -16.32%.

Q: With `COCc1nc(C(=O)N2CCN(Cc3ccsc3)CC2)cs1` as the compound, how does the “Percent Effect” value read?
A: The value was -16.22%.

Q: With `O=C(c1ccc2c(c1)COC2)N1CCC(Nc2cccnn2)CC1` as the compound, how does the “Percent Effect” value read?
A: The value was 2.056%.

Q: With `CCc1ncc(C(=O)N(C)CCc2nc3cc(OC)ccc3[nH]2)cn1` as the compound, how does the “Percent Effect” value read?
A: The value was 4.765%.

Q: Which “Percent Effect” value does the source give for `CC(C)c1ncc(-c2cc(C3CCC3)nc(N)c2C#N)cn1` here?
A: Its value is 96.4%.

Q: With `Cn1cc(-c2cccc(CNC(=O)N3CCC[C@@H]3CO)c2)cn1` as the compound, how does the “Percent Effect” value read?
A: The value was -23.52%.

Q: With `COc1ccnc(N2CCN(C(=O)Cc3ccsc3)CC2)n1` as the compound, how does the “Percent Effect” value read?
A: Its value is 128.2%.

Q: How did the “Percent Effect” value turn out when `CC(NC1(CNS(C)(=O)=O)CCOCC1)c1ccccc1` (stereo not given) was run?
A: Its value is 3.887%.

Q: With `Cc1nnc(C(C)N(C)Cc2c(C)nn(-c3ccccc3C)c2C)o1` (stereo not given) as the compound, how does the “Percent Effect” value read?
A: Its value is -9.364%.

Q: With `Cc1nc(=O)c2ccccc2n1C1=CCN(CC(=O)NC(C)C)CC1` as the compound, how does the “Percent Effect” value read?
A: The value was 121.8%.

Q: `CC(C)c1nc(CN(C)C(=O)CCNC(=O)c2ccccc2F)no1` was tested. Which “Percent Effect” value did it give?
A: Its value is -5.471%.

Q: With `CC(Cn1cccn1)NC(=O)NCCN1CCCCCC1=O` (stereo not given) as the compound, how does the “Percent Effect” value read?
A: Its value is -10.88%.

Q: For `O=C(Cc1cn2ccsc2n1)N(Cc1ccco1)CC1CCCO1` (stereo not given), which “Percent Effect” value is on record?
A: Its value is 1.448%.

Q: For `CCCC1CCCN(C(=O)Nc2cccnc2OC)CC1` (stereo not given), which “Percent Effect” value is on record?
A: Its value is 9.171%.

Q: With `Cc1cc(CN(C)C(=O)c2cc3c([nH]c2=O)CCCC3=O)no1` as the compound, how does the “Percent Effect” value read?
A: Its value is -8.225%.

Q: Which “Percent Effect” value does the source give for `CC(C)Nc1ncnc2c1CCN(c1cc(C(F)(F)F)ncn1)CC2` here?
A: Its value is -0.2205%.

Q: Which “Percent Effect” value does the source give for `CN(Cc1cccnc1)C[C@H]1OC[C@@H]2CCN(C(=O)C3CC3)C[C@@H]21.O=C(O)C(F)(F)F.O=C(O)C(F)(F)F` here?
A: Its value is -29.83%.

Q: For `Cn1cc(C2CCCN2C(=O)CCCc2nc3ccccc3[nH]2)cn1` (stereo not given), which “Percent Effect” value is on record?
A: The value was 0.1259%.

Q: For `O=C(Cc1cc(-c2ccc3c(c2)OCCO3)on1)NCc1ccccn1`, which “Percent Effect” value is on record?
A: Its value is 5.76%.

Q: With `Cc1ccc(C2CSCCN2C(=O)c2ccc(C(N)=O)cc2)o1` (stereo not given) as the compound, how does the “Percent Effect” value read?
A: Its value is -7.519%.

Q: For `CN1C[C@H](O)[C@]2(CCN(C(=O)COc3ccccc3)C2)S1(=O)=O`, which “Percent Effect” value is on record?
A: Its value is 115.7%.

Q: `CCC[C@H]1CN(CCS(C)(=O)=O)C[C@@H]1NC(=O)c1ccccc1F` was tested. Which “Percent Effect” value did it give?
A: Its value is -18.99%.

Q: Which “Percent Effect” value does the source give for `COc1cc(-c2nc3c([nH]2)CCCNC3=O)ccc1OC(C)C` here?
A: The value was 84.8%.

Q: Which “Percent Effect” value does the source give for `CC(Nc1cccc(CN2CCOC2=O)c1)C(=O)N1CCNC1=O` (stereo not given) here?
A: The value was -9.338%.

Q: With `COCCN1C(=O)CC[C@@H]2[C@H]1CCN2C(=O)C1CCOCC1` as the compound, how does the “Percent Effect” value read?
A: Its value is 5.34%.

Q: With `CCN(CC)Cc1cnc2n1CCN(C1CCOC1)CC2` (stereo not given) as the compound, how does the “Percent Effect” value read?
A: Its value is -1.376%.

Q: How did the “Percent Effect” value turn out when `CN(Cc1ccon1)c1nc(-c2ccccn2)nc2c1CCNCC2` was run?
A: The value was -7.259%.

Q: How did the “Percent Effect” value turn out when `CCC(CNC(=O)Nc1cnn(CC)c1)N1CCc2ccccc2C1` (stereo not given) was run?
A: Its value is 115.3%.

Q: `COc1cnc(N2CCC(Oc3ccccc3OC)(C(=O)O)CC2)nc1` was tested. Which “Percent Effect” value did it give?
A: Its value is -8.18%.

Q: How did the “Percent Effect” value turn out when `Cc1nn(C)cc1C1=NS(=O)(=O)N(C)C(C(=O)Nc2ccc(Br)cc2)=C1` was run?
A: Its value is 160.2%.

Q: `O=C(CCC(=O)N1CCC(Oc2ncccc2Br)CC1)c1ccccc1` was tested. Which “Percent Effect” value did it give?
A: The value was -8.42%.

Q: How did the “Percent Effect” value turn out when `COCC(=O)N(C)Cc1ccc(OCc2cccs2)cc1` was run?
A: Its value is 1.693%.

Q: For `c1ccc(-n2ncc(CNCC3CCCN3c3cccnn3)n2)cc1` (stereo not given), which “Percent Effect” value is on record?
A: The value was 8.726%.

Q: For `Cc1n[nH]c(C)c1NC(=O)CN(CC(O)c1ccc(F)cc1)C1CC1` (stereo not given), which “Percent Effect” value is on record?
A: The value was -1.217%.

Q: How did the “Percent Effect” value turn out when `COc1ccccc1CC1CCCN(CCC(N)=O)C1` (stereo not given) was run?
A: Its value is -12.09%.

Q: Which “Percent Effect” value does the source give for `CC(Oc1ccccc1C(F)(F)F)C(=O)NCCNC(=O)C1CC1` (stereo not given) here?
A: The value was -69.67%.

Q: Which “Percent Effect” value does the source give for `Cc1nccc(N2CCC(Cc3cccc(C(=O)O)c3)CC2)n1` here?
A: The value was 4.494%.

Q: Which “Percent Effect” value does the source give for `Cc1cccc(-c2noc(CN3CCC(N4CCNC4=O)CC3)n2)c1` here?
A: The value was 0.5199%.

Q: How did the “Percent Effect” value turn out when `Cc1cc(C)cc(C(C(=O)O)N(C)CCCN2CCOCC2)c1` (stereo not given) was run?
A: Its value is 10.88%.

Q: Which “Percent Effect” value does the source give for `CC(C)(C)n1ncc2c1NC(=O)CC2c1ccc(OCC(N)=O)cc1` (stereo not given) here?
A: Its value is -0.952%.

Q: For `CCOc1ccc(N(C)Cc2nnc(C3CC3)o2)cc1`, which “Percent Effect” value is on record?
A: The value was -1.111%.

Q: How did the “Percent Effect” value turn out when `CCCSCC(=O)N1CCCC2(CCC(=O)N(CCc3c[nH]cn3)C2)C1` (stereo not given) was run?
A: Its value is 0.3412%.

Q: For `CN(CC1=CCCN(CCc2ccccn2)C1)C(=O)c1ccco1`, which “Percent Effect” value is on record?
A: Its value is 0.7414%.

Q: `CNS(=O)(=O)Cc1ccc(CNC(=O)Nc2cccnc2)cc1` was tested. Which “Percent Effect” value did it give?
A: Its value is -4.432%.

Q: `Cc1ccc(NC2CCN(C(=O)c3sccc3C3CC3)CC2)nn1` was tested. Which “Percent Effect” value did it give?
A: Its value is 97.28%.

Q: Which “Percent Effect” value does the source give for `O=C(NC(Cc1ccsc1)c1nccs1)C1CC1` (stereo not given) here?
A: Its value is 111.3%.

Q: `CC1N(c2cnn(C)c2)C(=O)COC12CCN(Cc1ccoc1)CC2` (stereo not given) was tested. Which “Percent Effect” value did it give?
A: Its value is 110.5%.

Q: With `CCOc1ccc(C#N)cc1NCC(=O)NC(=O)Nc1ccccc1` as the compound, how does the “Percent Effect” value read?
A: Its value is 91.19%.

Q: Which “Percent Effect” value does the source give for `COCC(=O)N1CCCC1c1nccnc1Nc1nc(C)cs1` (stereo not given) here?
A: The value was 111.3%.

Q: Which “Percent Effect” value does the source give for `CN(Cc1cnn(C)c1)C(=O)NCc1csc(Br)c1` here?
A: Its value is 2.853%.

Q: With `O=C(O)C(F)(F)F.O=C(O)C(F)(F)F.O=C(O)C(F)(F)F.c1cncc(COCc2cncc3c2CCN(Cc2ccoc2)C3)c1` as the compound, how does the “Percent Effect” value read?
A: The value was 108.7%.

Q: How did the “Percent Effect” value turn out when `CN(C)C(=O)N[C@H]1CN(C2CCOCC2)[C@@H]2CCCO[C@H]12.O=C(O)C(F)(F)F` was run?
A: Its value is 16.52%.

Q: With `Cc1ccc(OCC(=O)NS(=O)(=O)c2cccnc2)cc1C` as the compound, how does the “Percent Effect” value read?
A: The value was -7.985%.

Q: How did the “Percent Effect” value turn out when `COC1COC2(CCN(C(=O)c3ccccc3F)CC2)C1` (stereo not given) was run?
A: The value was 91.89%.

Q: Which “Percent Effect” value does the source give for `COc1ccc2c(c1)CC(C1CCOCC1)N(C(=O)c1ccn(C)n1)C2` (stereo not given) here?
A: The value was 107.8%.

Q: With `CN1CC(C(=O)NC(C)(C)C)CC1=O` (stereo not given) as the compound, how does the “Percent Effect” value read?
A: Its value is 0.8346%.

Q: How did the “Percent Effect” value turn out when `COCCC(=O)N1CCC(c2nc(O)cc(-c3ccncc3)n2)C1` (stereo not given) was run?
A: Its value is 95%.

Q: `Cc1noc2nc(C3CCN(CC4=CCCOC4)CC3)cc(C(F)F)c12.Cl` was tested. Which “Percent Effect” value did it give?
A: The value was -4.292%.

Q: With `COc1cccc(N2CCN(C(=O)CCO)CC2=O)c1` as the compound, how does the “Percent Effect” value read?
A: Its value is 0.6756%.

Q: Which “Percent Effect” value does the source give for `O=c1c(CN2CCOCC2)coc(O)c1CN1CCOCC1` here?
A: Its value is 110.9%.

Q: With `CC1c2ncc(CN3CCN(C)CC3)n2CCN1Cc1cccnc1.O=C(O)C(F)(F)F.O=C(O)C(F)(F)F.O=C(O)C(F)(F)F.O=C(O)C(F)(F)F` (stereo not given) as the compound, how does the “Percent Effect” value read?
A: Its value is 3.329%.

Q: How did the “Percent Effect” value turn out when `CC(C)c1nc2c(n1C)CCN(CCS(=O)(=O)c1ccccc1)C2` was run?
A: Its value is 16.54%.

Q: `CC(C)COc1ccccc1CN(C)C(=O)c1cc(=O)[nH]c(=O)[nH]1` was tested. Which “Percent Effect” value did it give?
A: The value was -33.98%.

Q: How did the “Percent Effect” value turn out when `CCc1nnc(CN(C)CC2CCCCC2)o1` was run?
A: Its value is 93.73%.

Q: Which “Percent Effect” value does the source give for `CC(C)(C)c1ccc2c(c1)CCN2C(=O)c1ccc(=O)[nH]n1` here?
A: Its value is -4.388%.

Q: With `CC(=O)N1CCCC1c1cc(N2CCN(CC3CC3)CC2)cc(C)n1` (stereo not given) as the compound, how does the “Percent Effect” value read?
A: Its value is 101%.
